Giardia killer – Giardia lamblia killing; Giardia lamblia trophozoite viability; activity change, % at 7.66 µM, hits read low; actives 0.15% (n = 340,000); in the data active = activity change below about -80%; inconclusive = between about -30% and that limit;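 also: parasites exposed to compound for two days anaerobically before the ATP read; % is scaled to controls: 0 for no effect and ±100 for the full control effect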
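Compounds were tested on trophozoites seeded at 100 cells/well and held 48 hrs at 37 deg C anaerobically. An ATP-based luminescent kit measured the remaining live cells.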
RORg inh – blocks mouse ROR gamma transcriptional activity | actives 5.4% (n = 310,000) | Drosophila S2 Gal4-RORgamma UAS-luciferase reporter, 20 h | Potency, µM (series often up to 53.6 µM), for inactives: at the top dose activity change, negative = inhibition, most hits filed as inhibitors; also: potency is read from the fitted curve at half-maximal effect; % is scaled to controls: 0 for no effect and ±100 for the full control effect; nearly all actives have a fitted effect of over 60% in size
Target sequence (P51450 whole entry, looked up, the tested form may be a part): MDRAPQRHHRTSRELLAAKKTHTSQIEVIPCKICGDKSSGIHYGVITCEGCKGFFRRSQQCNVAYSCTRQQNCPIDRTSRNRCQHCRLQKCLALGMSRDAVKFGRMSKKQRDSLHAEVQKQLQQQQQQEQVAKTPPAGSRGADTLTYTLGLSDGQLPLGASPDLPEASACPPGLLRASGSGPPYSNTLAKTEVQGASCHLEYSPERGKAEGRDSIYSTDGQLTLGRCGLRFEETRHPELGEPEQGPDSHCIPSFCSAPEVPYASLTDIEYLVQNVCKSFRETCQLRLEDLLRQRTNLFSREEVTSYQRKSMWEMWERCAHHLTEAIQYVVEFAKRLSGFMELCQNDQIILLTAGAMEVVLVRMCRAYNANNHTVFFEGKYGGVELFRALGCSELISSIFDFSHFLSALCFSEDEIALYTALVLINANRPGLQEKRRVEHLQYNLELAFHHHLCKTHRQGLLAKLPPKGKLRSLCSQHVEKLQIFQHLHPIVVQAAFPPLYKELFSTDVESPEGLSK
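Drosophila S2 cells stably expressing Gal4-DBD/mouse RORγ fusion under metallothionein promoter plus UAS-luciferase; compound 1 h, then 700 uM CuSO4 induction for 20 h at ambient temperature; inhibition read as reduced luminescence.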
VP16 counter – Gal4-VP16 reporter inhibition counter-screen. Drosophila S2 Gal4-VP16 UAS-luciferase, luminescence, 20 h. Potency, µM (top dose mostly 53.6 µM), for inactives: top-dose activity, negative = inhibition, actives largely listed as inhibitors. actives 3.5% (n = 310,000);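 also: Gal4-VP16 expression switched on by copper sulfate through the metallothionein promoter; potency is read from the fitted curve at half-maximal effect; % is scaled to controls: 0 for no effect and ±100 for the full control effect; nearly all actives have a fitted effect of over 50% in size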
BRCA1 expr up – increases BRCA1 expression | AID 624202 | Potency, µM (doses to about 46.1 µM), for inactives: at the top dose activation, usual class: activators | actives 1.1% (n = 380,000) | MCF7-BRCA1-FFLuc reporter, luminescence, 48 h; response scale: scaled: vehicle 0%, 10 µM genistein 100%; also: potency is read from the fitted curve at half-maximal effect; nearly all actives have a fitted effect of over 80% in size
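Activators of BRCA1 expression were detected as increased firefly luciferase luminescence in engineered MCF7 cells after 48 h compound incubation. Signals were scaled to genistein 10 microM as full activation.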
p53 reactivation – mutant p53 re-activation in reporter cells | H1299 p53-A138V BP100-luciferase reporter, luminescence, 24 h | AID 504706 | actives 0.063% (n = 320,000) | Potency, µM (doses to about 92.2 µM), without a hit: at the top dose activity change, positive = activation, most hits filed as activators; also: potency is read from the fitted curve at half-maximal effect; % of control where 0% means no effect; nearly all actives have a fitted effect of over 45% in size
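H1299 (p53-null), stable ts p53-A138V + BP100-Luc; 1000 cells/well, Opti-MEM/10% FBS; cpd 4 pt, 1:5; 24 h, 37 deg C, 5% CO2; detection reagent 10 min RT; luminescence.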
ELG1 repair inh – inhibitors of ELG1-dependent DNA repair in HEK293T cells | AID 504467 | Potency, µM (doses to about 46.1 µM), for inactives: top-dose activity change, negative = inhibition, hits mostly inhibitors | actives 2.3% (n = 330,000) | HEK293T ELG1-luciferase reporter, luminescence, 16 h; DNA damage induced by 5-fluorouridine; also: potency is read from the fitted curve at half-maximal effect; % is scaled to controls: 0 for no effect and ±100 for the full control effect; nearly all actives have a fitted effect of over 55% in size
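In this reporter screen, reduction of luminescence relative to DMSO vehicle indicated activity. Compounds and 5-fluorouridine were added together to 2,000 cells per well, incubated for 16 hr at 37 °C, then developed with ONE-Glo.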
Active calls of the source: *; ? = inconclusive; / = not tested or not shown. Only some compounds are listed: those with a hit (about 7.6% of all), similar ones and a draw of the others. Unless noted, calls follow the shape of the dose curve; as a rule, active = well fitted curve in the direction sought with a large enough effect; inconclusive = small, poorly fitted or top-dose-only effect, or another doubt; inactive = no such curve, though single readings can be large; an effect the other way counts as inactive or inconclusive.

SMILES	Giardia killer	RORg inh	VP16 counter	BRCA1 expr up	p53 reactivation	ELG1 repair inh
CC(C)NCC(O)c1ccccc1Cl (stereo unspecified)	/	-1.1%	-4.0%	/	/	/
COc1ccc(CCNC(=O)c2c(N)n(CCN3CCOCC3)c3nc4ccccc4nc23)cc1OC	-4.8	21.2%	-28.2%	-43.6%	-26.9%	16.4µM*
CC(O)CCl (stereo unspecified)	/	1.7%	-6.7%	/	/	/
NC(=S)Nc1ccccc1	/	4.1%	5.6%	/	/	/
CC(=O)OC(C)(C)/C=C/C(=O)[C@](C)(O)[C@H]1[C@H](O)C[C@@]2(C)[C@@H]3CC=C4[C@H](C[C@H](O)C(=O)C4(C)C)[C@]3(C)C(=O)C[C@]12C	6.3	?	?	?	-13.1%	5.17µM*
CCCCN(C(=O)Oc1ccccc1)C1CCS(=O)(=O)C1 (stereo unspecified)	14.2	?	-8.8%	-4.3%	-1.1%	6.5%
CN=C(SCC(=O)c1cccc(Cl)c1)c1c(O)n(C)c(=O)n(C)c1=O	29.9	28.1%	?	-32.8%	7.2%	?
Cc1ccc(/C=C2\C(=O)NC(=S)N(c3ccccc3F)C2=O)s1	5.2	?	?	-88.4%	-50.9%	23.1µM*
CN1CCC(OC(=O)Cc2ccccc2)CC1	-14.4	-0.8%	-9.9%	2.4%	1.9%	1.6%
COc1ccccc1CNCC(=O)Nc1cc(S(=O)(=O)N2CCCCC2)ccc1C	-18.7	/	/	-20.0%	-9.1%	?
N#Cc1cc2c(nc1SCC(=O)Nc1ccc(Cl)cc1)C1CCN2CC1	6.0	30.2%	10.0%	-1.4%	?	-11.6%
COC(=O)C1=C(c2cccc(C#N)c2)C[C@@H]2CC[C@H]1N2C(=O)N1CCC(O)CC1	1.2	/	/	0.2%	-3.0%	?
Nc1c(C(=O)OC2CCCCC2)c2nc3ccccc3nc2n1CC1CCCO1 (stereo unspecified)	-0.3	11.2µM*	-25.7%	0.6%	?	?
c1ccc(C(c2ccccc2)c2cccnc2)cc1	8.3	/	/	7.6%	/	/
C=C1C(O)(c2ccccc2)C2CC[N+]1(C)CC2 (stereo unspecified)	41.0	11.0%	4.1%	-11.6%	-2.7%	-16.8%
NNC(N)=S	/	14.1µM*	-12.7%	/	/	/
COC(=O)[C@@H]1C[C@]2(C(=O)O)c3ccccc3N(OOSc3ccccc3)[C@@H]2N1C(=O)OC	28.7	/	/	-8.6%	/	/
CCC(=NC1CC1)c1c(O)n(C2CCCCC2)c(=O)[nH]c1=O	-12.4	26.1%	26.6%	3.4%	-4.6%	10.0%
CC[C@@]1(O)C(=O)OCc2c1cc1n(c2=O)Cc2cc3c(NC(=O)CN)cccc3nc2-1	-13.6	-41.3%	-19.7%	-80.2%	1.3%	?
COc1ccc(CN2C(=O)CC(=O)NC2=S)cc1	25.6	38.1%	-3.6%	11.2%	-1.8%	-13.4%
CCCOC(=O)c1c(N)n(Cc2cccs2)c2nc3ccccc3nc12	16.7	?	8.7%	-53.4%	-6.4%	20.6µM*
CCOP(=O)(OCC)c1nc(-c2cccc3ccccc23)oc1N1CCCCC1	8.5	-22.1%	-22.7%	-31.7%	-1.4%	23.1µM*
COc1ccc(C(=O)OC2CCN(C)CC2)cc1	8.4	12.6µM*	-22.9%	27.9%	14.6%	22.7%
Cn1ccc(NC(=O)CCl)n1	6.9	5.01µM*	4.47µM*	77.3%	-11.2%	-1.0%
COC(=O)C1=C(c2ccc(Cl)c(C(F)(F)F)c2)C[C@@H]2CC[C@H]1N2C(=O)NCCOc1ccccc1Cl	18.7	/	/	-71.9%	-12.5%	?
CC(C)(C)NC(=S)/N=C(\N)N[N+](=O)[O-]	-4.0	10µM*	?	4.5%	-2.9%	-0.9%
